This is a sample that favours compounds with a hit; in the whole collection about 21% have one here.
Pf growth 96h – P. falciparum growth inhibition at 96 hours. P. falciparum luciferase reporter growth, 96 h. 6.9% of 320,000 active. Potency, µM (doses to about 28.7 µM), hits mostly inhibitors
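Parasite growth measured via integrated firefly luciferase reporter in P. falciparum. Infected erythrocytes at 2% hematocrit, 0.05% parasitemia final were treated 96 hours at 37 C under 5% CO2, and luminescence was read.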
Cycloheximide cs – counter-screen for Shiga toxin inhibitors: cycloheximide protein synthesis inhibition; cell reporter, cycloheximide protein synthesis inhibition counterscreen; max response, %; 12% of 300,000 active; in the data active means max response mostly above about 13%, no sharp cut-off; inactive means mostly below about 14%; further: read at 38.3 µM for the half of the compounds with a filed dose
AMA1 RON2 block – inhibitors of Plasmodium falciparum AMA1-RON2 interaction. AlphaScreen AMA1-biotinylated RON2 peptide binding. Potency, µM (top dose mostly 58.2 µM), hits mostly inhibitors. 0.2% of 360,000 active. AID 720542; further: nearly all actives have a fitted effect of over 45% in size
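AMA1 (3D7) with his tag at 25 nM final met compounds first, then biotinylated RON2 peptide at 25 nM; detection used donor plus acceptor beads, 10 µg/mL apiece, read by AlphaScreen after 30 min at room temperature.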
Shiga inhibitor – Shiga toxin inhibition | AID 2315 | Vero cells, Shiga toxin protein synthesis inhibition reporter | 9.2% of 290,000 active | inhibition, % at 38.7 µM; in the data active means inhibition mostly above about 28%, no sharp cut-off; inactive means mostly below about 43%
Pf growth 48h – P. falciparum growth inhibition at 48 hours (one generation); 5.9% of 310,000 active; P. falciparum luciferase growth in erythrocytes, 48 h; AID 504832; Potency, µM (series often up to 28.7 µM), usual class: inhibitors
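Cell-based growth assay: transgenic P. falciparum expressing firefly luciferase, cultured in red cells within RPMI 1640 containing 0.5% w/v Albumax, 24 mM bicarbonate and gentamycin. A drop in luciferase activity indicates inhibition.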
HCV inhibitor – inhibitors of hepatitis C virus infection. Huh7.5.1 HCVcc-Cre infection, luciferase reporter, 44 h. AID 651820. Potency, µM (titrated, usually from 41.8 µM), actives largely listed as inhibitors. 3.4% of 340,000 active
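Cells seeded at 1,000/well and cultured 4 h, then compounds added followed by HCVcc-Cre virus (~0.5 moi). After 44 h further culture, luciferase substrate was added, plates held 15 min at room temperature, and luminescence read for 15 sec.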
A number is an active result; . = inactive; ? = inconclusive; / = not tested or not shown; [ ] = dose if it differs, or a comment. Unless noted, the call rests on the fitted dose curve; in most records, active means well fitted curve in the direction sought with a large enough effect; inconclusive means small, poorly fitted or top-dose-only effect, or another doubt; inactive means no such curve, though single readings can be large; an effect the other way counts as inactive or inconclusive.

SMILES	Pf growth 96h	Cycloheximide cs	AMA1 RON2 block	Shiga inhibitor	Pf growth 48h	HCV inhibitor
Fc1ccc(-c2n[nH]c(=S)c3ccccc23)cc1	.	.	.	.	?	.
Cc1ccc(C(=O)NCC(=O)NCCCc2ccccc2)cc1	.	.	.	.	.	.
C=CC(C)N1C(=O)S/C(=C\c2ccc(N3CCOCC3)cc2C)C1=O (configuration not stated)	?	16.9	.[2.32 µM]	.	.	.
Cc1ccc(S(=O)(=O)C2(C(=O)N3CCCCCC3)CC2)cc1	4.1µM	.	.	.	.	.
O=C(Nc1ccccn1)c1ccc(-c2ccccc2)cc1	.	.	.	.	.	10µM
C/C(=N/NC(=O)c1ccncc1)c1cc2ccc(O)cc2oc1=O	?	.	.	.	.	.
Cc1ccccc1CSc1ccc(S(=O)(=O)N2CCCC2)cn1	/	/	.	/	/	?
O=S(=O)(c1ccc(SCc2ccc(Cl)cc2)nc1)N1CCCC1	?	/	.	/	11.7µM	?
COc1ccc(-c2nnnn2CCc2ccccc2)cc1	.	19.0	.	.	.	.
O=C1COc2ccc(C(=O)COC(=O)c3ccc([N+](=O)[O-])cc3Cl)cc2N1	.	/	.	/	.	.
COc1cccc(O)c1CN1CCC(n2nccc2NC(=O)c2ccc3c(c2)OCO3)CC1	.	.	.	.	12µM	.
COCCCNC(=O)CCn1c(=O)c2ccccc2n(CC(=O)Nc2c(C)cccc2C)c1=O	9.3µM	.	.	.	.	.
C=CCNc1nc(NCc2ccc(N(C)C)cc2)c2sc(-c3ccccc3)cc2n1	/	/	2.8µM	/	/	/
CCCCN1CCc2c1nc1ccc(Br)cc1c2N	1.65µM	.	.	.	/	?
CCCCn1c(N)c(N(CCOC)C(=O)COC(=O)/C=C/c2ccc(Br)cc2)c(=O)[nH]c1=O	.	.	.	.	.	.
c1ccc(-n2cnc3cc(NCc4ccco4)ccc32)cc1	.	35.4	.	62.7	.	?
OC1(c2cccc(C(F)(F)F)c2)CCN(c2ncnc3c2[nH]c2ccccc23)CC1	.	.	.	.	.	?
O=S(=O)(Nc1ccc(S(=O)(=O)N2CCCC2)cc1)c1ccc(F)cc1F	/	/	.	/	/	.
CC(C)N1C(=O)CN(C2CCCCCC2)C(=O)C1c1ccccc1F (configuration not stated)	?	59.6	.	187.1	?	.
CC(O)CN=c1cc(-c2ccccc2)oc2ccc(Cl)cc12 (configuration not stated)	?	55	.	77	?	.
CC(C)(C)OC(=O)N1CCC[C@H]1C(=O)N/N=C/c1ccc2nccnc2c1	.	.	.	.	?	.
O=C(NC1CCCCC1)C(c1ccncc1)N(Cc1ccc2c(c1)OCO2)C(=O)c1cnsn1 (configuration not stated)	.	.	.	.	?	.
CC(OC(=O)c1cc(=O)[nH]c2ccccc12)C(=O)NCc1ccccc1 (configuration not stated)	.	/	.	/	.	.
CNC(=S)N(C1=NCC(c2ccc([N+](=O)[O-])cc2)S1)c1ccccc1 (configuration not stated)	13µM	39	.	56	.	.
COc1ccc(-c2onc(C)c2-c2cscn2)c(O)c1	.	.	.	.	?	.
SMILES	Pf growth 96h	Cycloheximide cs	AMA1 RON2 block	Shiga inhibitor	Pf growth 48h	HCV inhibitor
Cc1cccc(/C=N/NC(=O)c2ccc(Br)cc2)c1	.	34.5	.	69.5	.	.
O=C(NCCN1CCOCC1)c1ccc(NC(=O)c2ccc(Br)o2)cc1	/	/	.	/	/	/
c1csc(C2C3=C(Nc4ncnn42)c2ccccc2OC3)c1 (configuration not stated)	13µM	.	.	.	?	.
O=C(Nc1ccc(N=Nc2ccccc2)cc1)c1cccc(Cl)c1	.	.	.	.	.	.
O=C1c2cccc3cc([N+](=O)[O-])cc(c23)C(=O)N1CCN1CCCC1	?	.	.	.	9.28µM	1.12µM
CCCNC(=O)CNC(=O)c1ccc(C#N)cc1	/	/	.	/	/	.
COc1ccc(NS(=O)(=O)c2ccc(C(=O)N3CCCCCC3)cc2)cc1	/	/	.	/	/	14µM
Cn1nnnc1Sc1ncnc2scc(-c3cccc(S(C)(=O)=O)c3)c12	?	/	/	/	10.4µM	/
COc1ccc(C(=O)C2CCCN(C(=O)c3ccccc3C(C)=O)C2)cc1F (configuration not stated)	?	30	.	.	.	.
Cc1ccc(-c2nn3c(C)nnc3c3ccccc23)cc1S(=O)(=O)NCc1ccccc1	8.28µM	.	.	.	?	?
CNCC[C@H](Oc1cccc2ccccc12)c1cccs1	6.7µM	.	.	.	13µM	?
COc1cccc(C(=O)N2CCC2(C)C(=O)O)c1 (configuration not stated)	/	/	.	/	/	/

Assay outcomes as filed in PubChem BioAssay.
